High-throughput results from PubChem.
GPR151 ag: activates the human receptor GPR151; Q8TDV0; AID 1508602; hit rate 1% among 650,000; activation, % at 11.2 µM; PathHunter beta-arrestin GPR151 cells, luminescence; in the data active means activation above about 4.9%
FBW7 act: activators of human E3 ligase FBW7 | AlphaScreen FBW7–phospho-cyclin E peptide binding, activator screen | AID 1259310 | Q969H0 | normalized activity (activation), % at 26.1 µM | hit rate 0.13% among 650,000; in the data active means normalized activity above about 1.9%;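 further: purified mutant Fbw7 with reduced substrate affinity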
MITF primary: human MITF inhibition, primary screen | O75030 | AlphaScreen MITF homodimerization, bead proximity signal | inhibition, % at 2.6 µM | hit rate 0.91% among 650,000 | AID 1259374; in the data active means inhibition above about 50%
TEAD-YAP inh: TEAD-YAP interaction inhibition | HEK-TIYL cells, TEAD-Gal4/YAP UAS-luciferase luminescence | inhibition, % at 9.12 µM | hit rate 1.4% among 640,000; in the data active means inhibition above about 32%
GPR151 conf act: human GPR151 activation, confirmation screen | AID 1508609 | 6,700 tested, under 10 active | activation, % at 11.2 µM | shares compounds with GPR151 ag | GPR151 PathHunter beta-arrestin cells, luminescence, 90 min; % of EA-reagent control over plate median;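 active means mean percent activation across replicates above the confirmation screen cutoff of 4.91%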
GPR119 ag: GPR119 activation, counter-screen for GPR151 activators; shares compounds with GPR151 ag; GPR119 PathHunter beta-arrestin cells, luminescence, 90 min; 0 = compound-well median, 100 = enzyme-acceptor control; activation, % at 11.2 µM; hit rate 0.3% among 6,700; AID 1508611;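 active means mean percent activation in the counterscreen above 29.09%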;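 further: counterscreen on off-target GPR119 to flag nonselective hits from the GPR151 activator screen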
Target sequence (Q8TDV5 whole entry, looked up): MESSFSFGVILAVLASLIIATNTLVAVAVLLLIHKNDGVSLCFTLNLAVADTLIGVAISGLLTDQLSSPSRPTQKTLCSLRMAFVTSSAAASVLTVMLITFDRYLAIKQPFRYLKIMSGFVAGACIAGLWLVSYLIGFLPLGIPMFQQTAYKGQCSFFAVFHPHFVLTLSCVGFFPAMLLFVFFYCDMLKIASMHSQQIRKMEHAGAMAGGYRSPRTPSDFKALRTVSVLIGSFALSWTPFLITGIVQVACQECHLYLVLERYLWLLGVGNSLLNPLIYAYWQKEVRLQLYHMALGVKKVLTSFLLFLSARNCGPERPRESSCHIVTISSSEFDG
Of the large screens only hits and unclear results are named; the others gave an inactive call (follow-up assays come after a bar, where shown). Compounds with a hit are over-represented: about 3.5% of the library has one in this group of screens.

O=C(COc1ccc([N+](=O)[O-])cc1)Nc1cccc2cccnc12	GPR151 ag 5.9 | GPR151 conf act inactive | GPR119 ag inactive
CCCOc1ccccc1NC(=O)COc1ccc(C#N)cc1	GPR151 ag 12.1 | GPR151 conf act inactive | GPR119 ag inactive
COc1ccccc1CNc1nc2ccccc2n2c(C)nnc12	none
O=C(CCNS(=O)(=O)c1ccc(F)cc1)N1CCC2(CC1)OCCO2	none
CCn1c(C(=O)O)c(CC(=O)Nc2cc(Cl)ccc2OC)c2ccccc21	GPR151 ag 5.4 | GPR151 conf act inactive | GPR119 ag inactive
CCCOc1cccc(NC(=O)c2cc(CC(C)C)oc2C)c1	none
O=C(N/N=C/c1ccccc1F)c1cccnc1	GPR151 ag 7.1 | GPR151 conf act inactive | GPR119 ag inactive
CCN(CC)C(=Nc1ccccc1)Nc1ccccc1	none
CC(C)Cn1c(SCc2ccc([N+](=O)[O-])cc2)nnc1-c1ccncc1	GPR151 ag 5.9 | GPR151 conf act inactive | GPR119 ag inactive
O=C(C(Cc1ccccc1)NS(=O)(=O)c1ccc(Br)cc1)N1CCC2(CC1)OCCO2 (stereo not drawn)	none
CC1=C(C(=O)OC2CCCCCCC2)C(c2ccccc2[N+](=O)[O-])CC(=O)N1 (stereo not drawn)	GPR151 ag 5.3 | GPR151 conf act inactive | GPR119 ag inactive
CCOC(=O)C(CC1=CNC2C=CC=CC12)NC(=O)CN1C(=O)c2ccccc2C1=O (stereo not drawn)	GPR151 ag 7.7 | GPR151 conf act inactive | GPR119 ag inactive
CCC(=O)Nc1sc2c(c1C(=O)Nc1ccc(OC)cc1)CCC(C(C)(C)C)C2 (stereo not drawn)	GPR151 ag 8.8 | GPR151 conf act inactive | GPR119 ag inactive
CN(C)S(=O)(=O)c1ccc(Cl)c(NC(=O)CN2CCNC(=O)C2)c1	GPR151 ag 5.2 | GPR151 conf act inactive | GPR119 ag inactive
C=CCn1c(N)c(C(=O)NCCc2ccc(OC)c(OC)c2)c2nc3ccccc3nc21	GPR151 ag 14 | GPR151 conf act inactive | GPR119 ag inactive
Cc1c(NC(=O)c2cc(-c3ccc(Cl)c(Cl)c3)on2)c(=O)n(-c2ccccc2)n1C	GPR151 ag 8.5 | GPR151 conf act inactive | GPR119 ag inactive
CCCCC[C@@](C)(O)/C=C/[C@@H]1C(C/C=C\CCCC(=O)O)[C@@H](O)C[C@H]1O (stereo partly drawn)	GPR151 ag 7.1 (no result: FBW7 act, TEAD-YAP inh) | GPR151 conf act inactive | GPR119 ag inactive
CSCCC(NC(=O)C1CCC(C)CC1)C(=O)NCc1ccccn1 (stereo not drawn)	GPR151 ag 5.0 | GPR151 conf act inactive | GPR119 ag inactive
N#Cc1c2ccc([N+](=O)[O-])cc2[n+]([O-])n1-c1ccccc1	none
COc1ccc(C2=NN3C(C2)c2cccc(OC)c2OC3c2ccc(OC)cc2)cc1 (stereo not drawn)	none
COc1cccc(NC(=O)CCc2c(C)nc3cc(-c4ccccc4OC)nn3c2C)c1	GPR151 ag 8.2 | GPR151 conf act inactive | GPR119 ag inactive
CS(=O)(=O)Nc1ccccc1Oc1ccccc1	GPR151 ag 7.9 | GPR151 conf act inactive | GPR119 ag inactive
C=CCOc1ccc(/C=C2/C(=O)ON=C2C)cc1Br	none
O=C(NCc1ccco1)/C(=C/c1ccccc1)c1ccccc1	none
CCOc1c(Br)cc(C(N)=O)cc1OC	none
Fc1cccc(Nc2nc(Cl)nc(Cl)n2)c1	none
NC1=NC(c2cccn2-c2ccc([N+](=O)[O-])cc2)n2c(nc3ccccc32)N1 (stereo not drawn)	none
O=C(NCc1cccc(Cl)c1)C1CCN(Cc2cccnc2)CC1	none
COc1ccc(NC(=O)C(=O)NCc2ccncc2)cc1	GPR151 ag 5.1 | GPR151 conf act inactive | GPR119 ag inactive
COC(=O)C1=C(NC(=O)COc2ccc(Cl)cc2)CCS1	GPR151 ag 6.1 | GPR151 conf act inactive | GPR119 ag inactive
Fc1cc(-c2nc(Nc3ccc(-c4cnco4)cc3)ncc2F)cc(N2CCOCC2)c1	none
N#Cc1ccc(C(=O)Nc2ccc(Br)cc2)c(F)c1	none
COc1ccc(OC)c(C2CC(=O)N3CN(c4ccccc4)CSC3=C2C#N)c1 (stereo not drawn)	GPR151 ag 5.7 | GPR151 conf act inactive | GPR119 ag inactive
O=C(NCCN1CCOCC1)c1csc(Br)n1	none
COc1ccc(C2CC(=O)C3=C(C2)NC(C)=C(C(=O)OC2CCCC2)C3c2ccccc2C)cc1OC (stereo not drawn)	GPR151 ag 5.3 | GPR151 conf act inactive | GPR119 ag inactive
COc1cccc(S(=O)(=O)Nc2ccc(Cl)c(C(F)(F)F)c2)c1	GPR151 ag 7.1 | GPR151 conf act inactive | GPR119 ag inactive
COCCNC(=O)CC(=O)Nc1ccc2nc3n(c(=O)c2c1)CCCCC3	none
C/C(=C1\SC(=S)N(CCC(=O)O)C1=O)c1ccc(Cl)cc1	none
O=C(Nc1c(F)cccc1F)N1CCn2cccc2C1c1ccccc1 (stereo not drawn)	GPR151 ag 11 | GPR151 conf act inactive | GPR119 ag inactive
CC(Cc1nnc(-c2ccccc2)n1N)C(=O)O (stereo not drawn)	GPR151 ag 9.8 | GPR151 conf act inactive | GPR119 ag inactive
Cc1cccc(-c2nc(CCNC(=O)Cc3ccccc3)cs2)c1	GPR151 ag 5.8 | GPR151 conf act inactive | GPR119 ag inactive
O=C(CN1C(=O)c2ccccc2C1=O)Nn1c(-c2cccc(Cl)c2)nc2ccccc2c1=O	GPR151 ag 6.7 | GPR151 conf act inactive | GPR119 ag inactive
Cc1ccc(N2CCN(C(=O)c3cc4cc(Br)ccc4oc3=O)CC2)cc1C	none
CCN(CC)C(=O)C1CCCN(c2nc(Nc3ccccc3)nc(N(CC)CC)n2)C1 (stereo not drawn)	GPR151 ag 5.7 | GPR151 conf act inactive | GPR119 ag inactive
CN(C)c1ccc(/C=C/c2ccc(-c3ccccc3)cc2)cc1	none
COc1cccc(CNC(=S)NC2CCCC2)c1	GPR151 ag 6.3 | GPR151 conf act inactive | GPR119 ag inactive
COc1ccc(Cl)cc1NC(=O)CN(c1cccc(Cl)c1)S(C)(=O)=O	GPR151 ag 6.8 | GPR151 conf act inactive | GPR119 ag inactive
CC1=C(C(=O)OC2CCCCCC2)C(c2ccccc2[N+](=O)[O-])CC(=O)N1 (stereo not drawn)	none
COC(=O)C1C(=O)C2=C(CC1C)NC(=O)CC2c1cc(OC)c(O)c([N+](=O)[O-])c1 (stereo not drawn)	none
CCCCNC(=O)c1cc(S(=O)(=O)N2CCOCC2)ccc1Sc1ccc(Br)cc1	none
Cc1ncn(-c2ccc(Nc3ncc4cccc(-c5ccccc5F)c4n3)cc2)n1	none
